# The supplement of paper PMC12282887
# ± gives the standard deviation of the averaged measurements.
# Legend:
# Assay in all cases: promoter activity interaction Z-score (Lux/OD deviation from empty-vector control); higher = stronger promoter induction by the compound
# [1] = tested on: E. coli BW25113 acrABp lux reporter
# How it was run: (§1)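 At 37°C, E. coli BW25113 reporter cultures in 40 µl LB Lennox in 384-well plates were read for OD600 and luminescence every 30 min for 12 h. Windows were 0–8 h for wild type and 1–9 h for deletion strains, and wells under 10% of the median growth value were removed. The score is the Z-transformed residual of growth-normalised luminescence against a control fit.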
# [2] = tested on: E. coli BW25113 micFp lux reporter
# How it was run: as §1
# [3] = tested on: E. coli BW25113 ompFp lux reporter
# How it was run: as §1
# [4] = tested on: E. coli BW25113 robp lux reporter
# How it was run: as §1
# [5] = tested on: E. coli BW25113 soxSp lux reporter
# How it was run: as §1
# [6] = tested on: E. coli BW25113 tolCp lux reporter
# How it was run: as §1
# [7] = 0.07 µg/ml, genetic background: wild type
# [8] = 0.07 µg/ml, genetic background: ΔmarA
# [9] = 0.07 µg/ml, genetic background: Δrob
# [10] = 0.07 µg/ml, genetic background: ΔsoxS
# [11] = 0.15 µg/ml, genetic background: wild type
# [12] = 0.15 µg/ml, genetic background: ΔmarA
# [13] = 0.15 µg/ml, genetic background: Δrob
# [14] = 0.15 µg/ml, genetic background: ΔsoxS
# [15] = 0.29 µg/ml, genetic background: wild type
# [16] = 0.29 µg/ml, genetic background: ΔmarA
# [17] = 0.29 µg/ml, genetic background: Δrob
# [18] = 0.29 µg/ml, genetic background: ΔsoxS
smiles,measurement,setting,value
NCC[C@H](O)C(=O)N[C@@H]1C[C@H](N)[C@@H](O[C@H]2O[C@H](CN)[C@@H](O)[C@H](O)[C@H]2O)[C@H](O)[C@H]1O[C@H]1O[C@H](CO)[C@@H](O)[C@H](N)[C@H]1O [Amikacin],promoter activity interaction Z-score,[1]; [7],-0.0946 ± 0.19
same,promoter activity interaction Z-score,[1]; [8],-0.446 ± 0.067
same,promoter activity interaction Z-score,[1]; [9],-0.0638 ± 0.15
same,promoter activity interaction Z-score,[1]; [10],0.407 ± 0.79
same,promoter activity interaction Z-score,[1]; [11],-0.184 ± 0.091
same,promoter activity interaction Z-score,[1]; [12],0.671 ± 0.15
same,promoter activity interaction Z-score,[1]; [13],0.0534 ± 0.092
same,promoter activity interaction Z-score,[1]; [14],0.0811 ± 0.13
same,promoter activity interaction Z-score,[1]; [15],0.115 ± 0.19
same,promoter activity interaction Z-score,[1]; [16],-0.213 ± 0.41
same,promoter activity interaction Z-score,[1]; [17],0.174 ± 0.22
same,promoter activity interaction Z-score,[1]; [18],0.725 ± 0.52
same,promoter activity interaction Z-score,[2]; [7],0.278 ± 0.0046
same,promoter activity interaction Z-score,[2]; [8],-0.0226 ± 0.005
same,promoter activity interaction Z-score,[2]; [9],0.217 ± 0.22
same,promoter activity interaction Z-score,[2]; [10],0.0839 ± 0.14
same,promoter activity interaction Z-score,[2]; [11],0.512 ± 0.097
same,promoter activity interaction Z-score,[2]; [12],-0.00684 ± 0.057
same,promoter activity interaction Z-score,[2]; [13],0.12 ± 0.33
same,promoter activity interaction Z-score,[2]; [14],0.119 ± 0.33
same,promoter activity interaction Z-score,[2]; [15],-0.0466 ± 0.17
same,promoter activity interaction Z-score,[2]; [16],-0.0853 ± 0.18
same,promoter activity interaction Z-score,[2]; [17],0.176 ± 0.21
same,promoter activity interaction Z-score,[2]; [18],0.577 ± 0.056
same,promoter activity interaction Z-score,[3]; [7],0.0689 ± 0.025
same,promoter activity interaction Z-score,[3]; [8],-0.0472 ± 0.084
same,promoter activity interaction Z-score,[3]; [9],-0.503 ± 0.43
same,promoter activity interaction Z-score,[3]; [10],0.197 ± 1.1
same,promoter activity interaction Z-score,[3]; [11],0.165 ± 0.46
same,promoter activity interaction Z-score,[3]; [12],-0.0471 ± 0.24
same,promoter activity interaction Z-score,[3]; [13],-0.472 ± 0.32
same,promoter activity interaction Z-score,[3]; [14],-0.668 ± 0.2
same,promoter activity interaction Z-score,[3]; [15],0.00226 ± 0.33
same,promoter activity interaction Z-score,[3]; [16],-0.365 ± 0.65
same,promoter activity interaction Z-score,[3]; [17],-0.428 ± 0.22
same,promoter activity interaction Z-score,[3]; [18],-0.0742 ± 0.3
same,promoter activity interaction Z-score,[4]; [7],0.19 ± 0.2
same,promoter activity interaction Z-score,[4]; [8],-0.331 ± 0.085
same,promoter activity interaction Z-score,[4]; [9],0.0353 ± 0.83
same,promoter activity interaction Z-score,[4]; [10],-0.155 ± 0.68
same,promoter activity interaction Z-score,[4]; [11],0.0679 ± 0.58
same,promoter activity interaction Z-score,[4]; [12],-0.461 ± 0.45
same,promoter activity interaction Z-score,[4]; [13],-0.248 ± 0.33
same,promoter activity interaction Z-score,[4]; [14],-0.642 ± 0.14
same,promoter activity interaction Z-score,[4]; [15],-0.115 ± 0.051
same,promoter activity interaction Z-score,[4]; [16],0.598 ± 0.21
same,promoter activity interaction Z-score,[4]; [17],-1.2 ± 0.31
same,promoter activity interaction Z-score,[4]; [18],-0.0862 ± 0.53
same,promoter activity interaction Z-score,[5]; [7],0.354 ± 0.11
same,promoter activity interaction Z-score,[5]; [8],0.016 ± 0.15
same,promoter activity interaction Z-score,[5]; [9],0.176 ± 0.043
same,promoter activity interaction Z-score,[5]; [10],0.0385 ± 0.3
same,promoter activity interaction Z-score,[5]; [11],0.336 ± 0.13
same,promoter activity interaction Z-score,[5]; [12],0.137 ± 0.1
same,promoter activity interaction Z-score,[5]; [13],0.346 ± 0.51
same,promoter activity interaction Z-score,[5]; [14],-0.156 ± 0.15
same,promoter activity interaction Z-score,[5]; [15],0.219 ± 0.2
same,promoter activity interaction Z-score,[5]; [16],-0.031 ± 0.32
same,promoter activity interaction Z-score,[5]; [17],-0.131 ± 0.29
same,promoter activity interaction Z-score,[5]; [18],0.0937 ± 0.57
same,promoter activity interaction Z-score,[6]; [7],-0.282 ± 0.25
same,promoter activity interaction Z-score,[6]; [8],-0.355 ± 0.29
same,promoter activity interaction Z-score,[6]; [9],1.45 ± 1.6
same,promoter activity interaction Z-score,[6]; [10],1.15 ± 0.34
same,promoter activity interaction Z-score,[6]; [11],0.0971 ± 0.8
same,promoter activity interaction Z-score,[6]; [12],0.793 ± 0.15
same,promoter activity interaction Z-score,[6]; [13],0.637 ± 0.84
same,promoter activity interaction Z-score,[6]; [14],-0.668 ± 0.34
same,promoter activity interaction Z-score,[6]; [15],1.16 ± 1.8
same,promoter activity interaction Z-score,[6]; [16],-0.226 ± 1.1
same,promoter activity interaction Z-score,[6]; [17],1.53 ± 1.6
same,promoter activity interaction Z-score,[6]; [18],1.21 ± 0.019
